# From PubChem BioAssay (EPA / NIEHS)
# Active and inactive are the calls of the source. The calls were made as follows: active = hit-call score of the fitted dose curve at least 0.9, where 1 is the maximum; inactive = score below 0.9.
# Assay: UKN5_HCS_SBAD2_neurite_outgrowth: University of Konstanz (UKN) Leist Lab Neurite Outgrowth Assay in human iPSC-derived immature Dorsal Root Ganglia Neurons (UKN5) (AID 2284070)
# Conditions: actives raise or lower the signal
# Summary of the method: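 Thaw, seed on Matrigel (100.000 cells/cm2), dose 1 h later; at 23 h live-stain with H-33342 and calcein-AM for 60 min; image at 24 h. Neurite area fitted bidirectionally vs DMSO.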
row,SMILES,outcome
1,CNC(=O)CSP(=O)(OC)OC,inactive
2,O=S1OC[C@@H]2[C@H](CO1)[C@]1(Cl)C(Cl)=C(Cl)[C@@]2(Cl)C1(Cl)Cl (some centres not stated),inactive
